30 molecules from PubChem BioAssay can be followed below.

Test [1] deals with ATP-dependent translocase ABCB1 (Homo sapiens) (UniProt P08183). Put plainly: MDR1 (ABCB1) efflux transporter inhibition, cell-based (AID 377). As to conditions: MDR1-expressing cells, fluorescent substrate accumulation slope; stronger effect = higher value; concentration not given here.
Test [2] can be described thus: hESC survival regulators, cell-based (AID 493140; call rule not given here;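 note: cells exposed to compounds for four days before counting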). As to conditions: human embryonic stem cell survival screen; stronger effect = higher value.
Test [3] is described as follows: liver-stage malaria parasite growth inhibition, primary screen, cell-based, HepG2, luciferase luminescence, HepG2 viability (AID 624349; in the data active = parasite load remaining mostly below about 12%, no sharp cut-off; inactive = mostly above about 10%;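 note: 100% = mean of DMSO negative control wells on the same plate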). To be noted: P. berghei liver stage in HepG2, luciferase luminescence, concentration not given here; parasite load remaining: stronger effect = lower value; viability: measured here: HepG2 viability without parasites.

In general, viability refers to the share of living cells, or the viability signal relative to a control.

Inconclusive results are not listed. Calls of active or inactive are those of the source. Cut-off read from the data, not from the text of the source, unless noted: active = fluorescence slope change above about 50%; inconclusive = mostly about 31% to 49%; inactive = weaker than that.

ATP-dependent translocase ABCB1 (Homo sapiens), sequence (P08183 whole entry, looked up): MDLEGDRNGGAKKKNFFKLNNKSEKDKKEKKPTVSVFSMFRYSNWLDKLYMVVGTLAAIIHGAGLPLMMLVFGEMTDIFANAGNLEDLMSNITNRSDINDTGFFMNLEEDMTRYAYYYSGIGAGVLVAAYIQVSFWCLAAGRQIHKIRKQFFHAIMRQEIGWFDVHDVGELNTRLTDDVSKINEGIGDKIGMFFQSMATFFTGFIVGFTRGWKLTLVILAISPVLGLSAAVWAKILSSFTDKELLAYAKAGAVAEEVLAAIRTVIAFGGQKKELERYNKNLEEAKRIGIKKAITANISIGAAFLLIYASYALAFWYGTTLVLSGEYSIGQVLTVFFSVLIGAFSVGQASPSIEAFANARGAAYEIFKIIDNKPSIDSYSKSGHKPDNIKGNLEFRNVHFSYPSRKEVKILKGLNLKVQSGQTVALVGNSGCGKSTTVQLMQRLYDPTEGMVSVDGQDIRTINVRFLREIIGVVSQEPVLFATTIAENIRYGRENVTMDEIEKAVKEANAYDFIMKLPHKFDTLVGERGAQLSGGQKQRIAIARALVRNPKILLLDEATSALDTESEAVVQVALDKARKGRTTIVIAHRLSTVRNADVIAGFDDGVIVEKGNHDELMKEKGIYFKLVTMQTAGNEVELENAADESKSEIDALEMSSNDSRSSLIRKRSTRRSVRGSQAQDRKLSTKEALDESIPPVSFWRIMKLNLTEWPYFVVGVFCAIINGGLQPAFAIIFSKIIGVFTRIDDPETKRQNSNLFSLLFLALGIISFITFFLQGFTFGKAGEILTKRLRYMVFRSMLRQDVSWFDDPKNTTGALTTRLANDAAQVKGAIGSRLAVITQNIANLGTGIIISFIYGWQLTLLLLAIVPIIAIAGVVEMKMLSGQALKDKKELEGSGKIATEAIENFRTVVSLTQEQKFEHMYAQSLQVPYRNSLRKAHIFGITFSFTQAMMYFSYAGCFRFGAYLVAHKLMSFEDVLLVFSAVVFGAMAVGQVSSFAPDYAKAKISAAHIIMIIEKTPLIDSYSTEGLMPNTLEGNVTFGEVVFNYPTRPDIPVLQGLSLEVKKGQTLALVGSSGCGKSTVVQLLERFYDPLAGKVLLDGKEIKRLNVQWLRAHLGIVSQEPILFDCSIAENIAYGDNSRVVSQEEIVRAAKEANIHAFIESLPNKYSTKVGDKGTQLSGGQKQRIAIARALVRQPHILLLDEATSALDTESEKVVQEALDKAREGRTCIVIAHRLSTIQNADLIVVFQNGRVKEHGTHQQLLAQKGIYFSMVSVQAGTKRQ

Take `CC1Nc2ccccc2C1NC(=O)c1ccc(Cl)c(S(N)(=O)=O)c1` (configuration not stated): the fluorescence slope change in test [1] is 26.2% (inactive).
In the case of `NCC1OC(OC2C(N)CC(N)C(OC3OC(CO)C(O)C(N)C3O)C2O)C(O)C(O)C1O` (configuration not stated), the fluorescence slope change in test [1] is 9.9% (inactive). For the same molecule, the survival in test [2] is 5.58 (inactive). Further, in test [3], the parasite load remaining is 77.1% (inactive) and the viability worked out at 78.9%.
Taken in the same sequence, the figures for `C[C@@H]1C(=O)O[C@H]2CC34[C@H]5C[C@@H](C(C)(C)C)C36[C@@H](OC(=O)[C@@H]6O)OC4(C(=O)O5)[C@]21O` (some centres not stated) were 57.6% (active), 10.1 (inactive), 79.2% (inactive) and 79.7%.
As for `Nc1ccc(S(=O)(=O)Nc2ccc3nccnc3c2)cc1`, the fluorescence slope change in test [1] is 6.1% (inactive).
Regarding `CC1OC(O[C@H]2/C=C/C=C/C=C/C=C/C=C/C=C/C=C/[C@H](C)[C@@H](O)[C@@H](C)[C@H](C)OC(=O)C[C@H](O)C[C@H](O)CC[C@@H](O)[C@H](O)C[C@H](O)C[C@]3(O)C[C@H](O)[C@@H](C(=O)O)[C@H](C2)O3)C(O)C(N)C1O` (some centres not stated), the fluorescence slope change in test [1] is 94.6% (active). For the same molecule, in test [2], the survival was 10.9 (inactive). Also, in test [3], the parasite load remaining was 50.3% (inactive) and the viability stood at 92.5%.
Take `COC(=O)C1[C@H]2C[C@H]3c4[nH]c5ccccc5c4CCN3C[C@H]2CC[C@@H]1O` (some centres not stated): the fluorescence slope change in test [1] was 78.8% (active).
As to `CC1CCC2(OC1)O[C@H]1C[C@H]3[C@@H]4CC[C@H]5C[C@@H](O)CC[C@]5(C)[C@H]4CC(=O)[C@]3(C)[C@H]1[C@@H]2C` (some centres not stated), the fluorescence slope change in test [1] is 74.2% (active). Moreover, the survival in test [2] was 3.25 (inactive).
On to `COc1cc([C@@H]2c3cc4c(cc3[C@@H](O[C@@H]3O[C@@H]5CO[C@@H](C)O[C@H]5[C@H](O)[C@H]3O)C3COC(=O)[C@@H]32)OCO4)cc(OC)c1O` (some centres not stated), for which, in test [1], the fluorescence slope change is 20.9% (inactive). Also, the survival in test [2] was 0.25 (inactive). Also, in test [3], the parasite load remaining is 64.7% (inactive) and the viability came to 83.1%.
With `CCCC(=O)Nc1ncnc2c1ncn2[C@@H]1O[C@@H]2COP(=O)(O)O[C@@H]2C1OC(=O)CCC` (some centres not stated), in test [1], the fluorescence slope change is 80% (active). Further, in test [2], the survival is 3.33 (inactive).
`NCC1OC(OC2C(N)CC(N)C(OC3OC(CO)C(O)C(N)C3O)C2O)C(N)CC1O` (configuration not stated): the fluorescence slope change in test [1] was -2% (inactive). Besides, the survival in test [2] is 1.08 (inactive). In test [3], the parasite load remaining was 57.1% (inactive) and the viability amounted to 77.2%.
For `CC[N+]1(C)C2CCC1CC(OC(=O)[C@H]1CCC(C(=O)OC3CC4CCC(C3)[N+]4(C)CC)(c3ccccc3)c3ccccc31)C2` (some centres not stated), in test [1], the fluorescence slope change was 92.7% (active). The survival in test [2] is 4.5 (inactive).
On to `CC[C@H](C)[C@H]1O[C@]2(CC[C@@H]1C)C[C@@H]1C[C@@H](C/C=C(\C)C(O[C@H]3C[C@H](OC)[C@@H](O[C@H]4C[C@H](OC)[C@@H](O)[C@H](C)O4)[C@H](C)O3)[C@@H](C)/C=C/C=C3\CO[C@@H]4[C@H](O)C(C)=C[C@@H](C(=O)O1)[C@]34O)O2` (some centres not stated), for which the fluorescence slope change in test [1] is 136% (active). In addition, in test [2], the survival is 17.6 (inactive). In test [3], the parasite load remaining is 93.7% (inactive) and the viability was 89.6%.
Take `C[C@H](CCC(=O)O)[C@H]1CC[C@H]2[C@@H]3C(O)C[C@@H]4CC(O)CC[C@]4(C)[C@H]3CC[C@]12C` (some centres not stated): in test [1], the fluorescence slope change was 167% (active).
Turning to `COc1ccc2cc3n(c(=O)c2c1OC)CCc1cc2c(cc1-3)OCO2`, in test [1], the fluorescence slope change is 57.9% (active).
Regarding `CCCCC/C=C\C[C@@H]1O[C@H]1C(O)/C=C\C/C=C\CCCC(=O)O` (some centres not stated), the survival in test [2] is 86.8 (inactive).
As for `c1ccc2c3c([nH]c2c1)C1C2CCC(C4CCCNC42)N1CC3` (configuration not stated), in test [1], the fluorescence slope change was 15.6% (inactive). In addition, the survival in test [2] was 1.58 (inactive).
The like results for `NCC1OC(OC2C(N)CC(N)C(O)C2O[C@@H]2O[C@H](CO)[C@H](O)C2O)C(N)C(O)C1O` (some centres not stated) were, in that order, 50.5% (active) and 0.167 (inactive).
For `CCC(C(=O)C(C)C(O)C(C)CCc1ccc(C)c(O)c1C(=O)O)[C@H]1O[C@](CC)([C@H]2CCC(O)(CC)[C@H](C)O2)C[C@@H]1C` (some centres not stated), the fluorescence slope change in test [1] is 130% (active).
For the molecule `CC(C)N1CCN(c2ccc(OC[C@@H]3CO[C@@](Cn4cncn4)(c4ccc(Cl)cc4Cl)O3)cc2)CC1`, the fluorescence slope change in test [1] is 82.8% (active). Also, the survival in test [2] is 7.75 (inactive). Moreover, in test [3], the parasite load remaining is 57.7% (inactive) and the viability was found to be 72.8%.
As to `On1ccccc1=S`, the fluorescence slope change in test [1] was 9% (inactive).
As to `O=C(O)c1cc2ccccc2c(Cc2cc3ccccc3c(C(=O)O)c2O)c1O` (tested in a mixture with another compound), the fluorescence slope change in test [1] is 14.8% (inactive). Also, in test [2], the survival is 7.75 (inactive). Also, in test [3], the parasite load remaining is 58.5% (inactive) and the viability was 76.8%.
Regarding `CC(=O)Nc1c(I)c(C(=O)NC2[C@H](O)OC(CO)[C@@H](O)[C@H]2O)c(I)c(N(C)C(C)=O)c1I` (some centres not stated), in test [1], the fluorescence slope change is 95.2% (active). The survival in test [2] was 16.9 (inactive). In test [3], the parasite load remaining was 81% (inactive) and the viability worked out at 75.5%.
Turning to `COc1cc2cc(N(C)CCCNC(=O)C3CCCO3)cc(N)c2cc1OC` (configuration not stated), in test [1], the fluorescence slope change was 52.5% (active).
Consider `CCC(=O)OC1C(C)OC(OC2C(C)OC(O[C@H]3[C@@H](CC=O)C[C@@H](C)[C@@H](O)/C=C/C=C/C[C@@H](C)OC(=O)C[C@@H](OC(=O)CC)[C@@H]3OC)C(O)C2N(C)C)CC1(C)O` (some centres not stated), for which the fluorescence slope change in test [1] is 72% (active). Also, the survival in test [2] is 16.6 (inactive). In addition, in test [3], the parasite load remaining was 77.4% (inactive) and the viability was 89%.
Regarding `CC[C@H]1OC(=O)[C@H](C)[C@@H](OC2CC(C)(OC)C(O)C(C)O2)[C@H](C)[C@@H](OC2OC(C)CC(N(C)C)C2O)[C@](C)(O)C[C@@H](C)/C(=N\OCOCCOC)[C@H](C)[C@@H](O)[C@]1(C)O` (some centres not stated), the fluorescence slope change in test [1] was 66.5% (active). Besides, the survival in test [2] is 6.25 (inactive).
Consider `CN(N=O)C(=O)N[C@@H]1C(O)OC(CO)[C@@H](O)[C@H]1O` (some centres not stated), for which the fluorescence slope change in test [1] is 25.6% (inactive).
Turning to `CCOc1ccc2ccccc2c1C(=O)NC1C(=O)N2C1SC(C)(C)C2C(=O)O` (configuration not stated), in test [1], the fluorescence slope change is 71.1% (active).
Take `COc1ccc([C@@H]2CC(=O)c3c(O)cc(O[C@@H]4OC(CO[C@@H]5OC(C)[C@H](O)[C@H](O)C5O)[C@@H](O)[C@@H](O)C4O)cc3O2)cc1O` (some centres not stated): the fluorescence slope change in test [1] is 9.9% (inactive). Also, the survival in test [2] was 9.92 (inactive). In addition, in test [3], the parasite load remaining is 71.5% (inactive) and the viability stood at 80.9%.
The like results for `CO[C@@H]1[C@@H](OC2OC(C)C(OC3CC(C)(O)C(OC(=O)CC(C)C)C(C)O3)C(N(C)C)C2O)[C@@H](CC=O)C[C@@H](C)[C@@H](O)/C=C/C=C/C[C@@H](C)OC(=O)C[C@H]1OC(C)=O` (some centres not stated) were, in that order, 127% (active), 16.8 (inactive), 90.7% (inactive) and 92.1%.
For the molecule `C=C1C(=O)O[C@H]2C1CC/C(C)=C/CC[C@@]1(C)O[C@H]21` (some centres not stated), the fluorescence slope change in test [1] was 20.5% (inactive).
